Screening results (PubChem)
GLP-1R agonist – qHTS of GLP-1 Receptor Agonists. Glucagon-like peptide 1 receptor (Homo sapiens), P43220. HEK293 GLP-1R CRE-luciferase, luminescence, 4-6 h; cells express a hypersensitive GLP-1R form. Potency, µM (series often up to 45.6 µM), for inactives: top-dose activation, hits mostly activators. 0.007% of 380,000 active. AID 624172, 2012; note: % of control where 0% means no effect
Target sequence (P43220 whole entry, looked up): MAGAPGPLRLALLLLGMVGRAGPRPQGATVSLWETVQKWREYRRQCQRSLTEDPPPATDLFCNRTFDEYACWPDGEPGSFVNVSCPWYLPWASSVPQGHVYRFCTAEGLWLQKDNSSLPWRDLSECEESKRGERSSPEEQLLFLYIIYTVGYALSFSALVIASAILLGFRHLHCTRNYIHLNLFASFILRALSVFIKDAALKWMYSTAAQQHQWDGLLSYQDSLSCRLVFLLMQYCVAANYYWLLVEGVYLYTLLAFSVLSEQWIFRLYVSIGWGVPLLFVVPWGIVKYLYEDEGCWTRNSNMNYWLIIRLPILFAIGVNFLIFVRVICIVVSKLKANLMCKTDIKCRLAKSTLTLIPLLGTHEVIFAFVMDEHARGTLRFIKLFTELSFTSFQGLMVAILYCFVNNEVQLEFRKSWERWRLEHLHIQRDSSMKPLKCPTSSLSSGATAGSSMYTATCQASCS
GLP1R inv ag – qHTS of GLP-1 Receptor Inverse Agonists (Inhibition Mode) | Potency, µM (doses to about 38.3 µM), for inactives: at the highest dose activity change, negative = inhibition, most hits filed as inhibitors | HEK293 GLP-1R CRE-luciferase, luminescence, 24 h; GLP-1R form is constitutively active | AID 624417, 2012 | 1.6% of 410,000 active | Glucagon-like peptide 1 receptor (Homo sapiens), P43220; note: % is set by controls: 0 for no effect and ±100 for the full control effect; nearly all actives have a fitted effect of over 55% in size
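Inverse agonists were sought by their lowering of basal cAMP reporter luciferase output in HEK293 cells stably carrying constitutively active human GLP-1R, after 24 h compound treatment.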
GLP1R cytotox – qHTS of GLP-1 Receptor Inverse Agonists: Cytotox Screen; HEK293 cAMP-luciferase reporter cells, luminescence, 24 h; 0.13% of 410,000 active; Potency, µM (series often up to 38.3 µM), for inactives: at the highest dose activity change, negative = inhibition, hits mostly inhibitors;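 note: loss of luciferase light is scored as toxicity; % is set by controls: 0 for no effect and ±100 for the full control effect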
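Cells in DMEM/10% Nu serum/1% pen-strep, 1536-well format. Pre-incubated 12 h, dosed with 23 nL compound, incubated a further 24 h. Luciferase detection, 12 min at room temp, luminescence.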
Integrin act MD – qHTS for Activators of Integrin-Mediated Alleviation for Muscular Dystrophy; AID 624291, 2012; 0.064% of 350,000 active; Potency, µM (doses to about 38.3 µM), for the others: at the highest dose activation, hits mostly activators; alpha7betagal myoblasts, beta-gal FDG fluorescence, 48 h;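 note: 100% = response of the positive control SU9516; nearly all actives have a fitted effect of over 60% in size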
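alpha7betagal+/- myoblasts (passage 13, 250/well) treated 48 h at 37C with compounds at 1:260 dilution of DMSO stock. Lysed, then beta-galactosidase activity read as FDG fluorescence (ex 480/em 540) after 30 min, with pre-read for autofluorescence.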
BRCA1 expr act – qHTS Assay to Identify Small Molecule Activators of BRCA1 Expression; MCF7-BRCA1-FFLuc reporter, luminescence, 48 h; response scale: scaled: vehicle 0%, 10 µM genistein 100%; Potency, µM (top dose mostly 46.1 µM), for inactives: at the highest dose activation, most hits filed as activators; 1.1% of 380,000 active; note: nearly all actives have a fitted effect of over 80% in size
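48 h compound treatment of MCF7-BRCA1-FFLuc cells (phenol-red free MEM, 37 °C), then 15 min with luciferase substrate and luminescence imaging.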
Numbers without * were called inactive. Compounds with a hit are over-represented: about 2.7% of the library has one in this group of screens. Calls come from the whole dose curve; as a rule, active = well fitted curve in the direction sought with a large enough effect; inconclusive = small, poorly fitted or top-dose-only effect, or another doubt; inactive = no such curve, though single readings can be large; an effect the other way counts as inactive or inconclusive. Potency is the fitted concentration of half-maximal effect.

What do the screens show for `COc1ccc(C(=O)C2CCCN(Cc3c(O)cccc3OC)C2)cc1OC` (configuration not stated)?
GLP-1R agonist: 23.4%; GLP1R inv ag: 17.3%; GLP1R cytotox: -19.7%; Integrin act MD: -16.2%; BRCA1 expr act: -7.0%

Results for CN(C=O)c1ccc(CSc2ccccc2)cc1 ?
GLP-1R agonist: 5.3%; GLP1R inv ag: 4.0%; GLP1R cytotox: 2.1%; Integrin act MD: 8.8%; BRCA1 expr act: 8.91µM*

Results for O=C(NC1CC1)c1cc2cc3ccccc3nc2s1 ?
GLP-1R agonist: 20.7%; GLP1R inv ag: 30.4%; GLP1R cytotox: -10.3%; Integrin act MD: 10.2%; BRCA1 expr act: 5.01µM*

Results for O=C(CN1CCC(n2nnc3cc(C(F)(F)F)ccc32)CC1)Nc1ccc2c(c1)CCC2 ?
GLP-1R agonist: 1.2%; GLP1R inv ag: 4.47µM*; GLP1R cytotox: 2.9%; Integrin act MD: -8.2%; BRCA1 expr act: -38.1%

What do the screens show for `COc1cccc(CC(=O)N2CCC(n3nccc3NC(=O)C3CC3)CC2)c1`?
GLP-1R agonist: -0.2%; GLP1R inv ag: 2.3%; GLP1R cytotox: 7.5%; Integrin act MD: 32.7%; BRCA1 expr act: -18.4%

Results for Cc1nc2ccn(Cc3cccnc3)c(=O)c2cc1C(=O)NCc1ccc(Cl)cc1 ?
GLP1R inv ag: -30.9%; GLP1R cytotox: 0.3%

Results for Nc1c(C(=O)Nc2ccc3c(c2)OCCO3)nnn1Cc1ccccc1Cl ?
GLP-1R agonist: 4.3%; GLP1R inv ag: inconclusive; GLP1R cytotox: -2.1%; Integrin act MD: 23.1%; BRCA1 expr act: inconclusive

Results for O=C(Cn1c(=O)c(C(F)(F)F)nc2ccccc21)Nc1ccc(Br)cc1F ?
GLP1R inv ag: 7.7%; GLP1R cytotox: 2.1%; BRCA1 expr act: 11.4%

What do the screens show for `Cc1ccc(C(CNS(=O)(=O)c2ccc(C)cc2)N2CCN(C)CC2)cc1` (configuration not stated)?
GLP-1R agonist: 6.0%; GLP1R inv ag: inconclusive; GLP1R cytotox: 2.6%; Integrin act MD: 12.7%; BRCA1 expr act: 2.3%

How did CC(=O)CSc1nc2ccccc2s1 do in these assays?
GLP-1R agonist: inconclusive; GLP1R inv ag: 23.9%; GLP1R cytotox: 7.4%; Integrin act MD: 7.0%; BRCA1 expr act: 12.6µM*

Results for O=C(CN1C(=O)COc2ccc(S(=O)(=O)N3CCOCC3)cc21)NCc1ccc(F)cc1 ?
GLP1R inv ag: -4.4%; GLP1R cytotox: 0.5%

What do the screens show for `COc1cccc(CN2CCN(C(=O)c3cccc4ccccc34)CC2)c1OC`?
GLP-1R agonist: 20.3%; GLP1R inv ag: inconclusive; GLP1R cytotox: -13.7%; Integrin act MD: 20.7%; BRCA1 expr act: -38.0%

What do the screens show for `COc1cccc(N2CCN(C(=O)C3CCC(CNS(=O)(=O)c4ccc(Br)s4)CC3)CC2)c1` (configuration not stated)?
GLP1R inv ag: -29.8%; GLP1R cytotox: -8.5%

How did O=C(NCCc1cccs1)c1ccc(Cl)c(Cl)c1 do in these assays?
GLP-1R agonist: 11.5%; GLP1R inv ag: inconclusive; GLP1R cytotox: 2.0%; Integrin act MD: 6.5%; BRCA1 expr act: 3.98µM*

What do the screens show for `O=C1c2ccccc2S(=O)(=O)N1CC1CC(c2ccccc2Cl)=NO1` (configuration not stated)?
GLP-1R agonist: 2.0%; GLP1R inv ag: 26.4%; GLP1R cytotox: 43.8%; Integrin act MD: 16.2%; BRCA1 expr act: 5.01µM*

What do the screens show for `Cc1ccc(C(=O)NCCc2cccs2)cc1`?
GLP-1R agonist: -3.4%; GLP1R inv ag: 5.01µM*; GLP1R cytotox: 2.6%; Integrin act MD: 16.2%; BRCA1 expr act: inconclusive

What do the screens show for `COc1ccc(NC(=O)CSc2ncccc2C(=O)O)cc1OC`?
GLP1R inv ag: 8.6%; GLP1R cytotox: 1.7%

How did Cc1onc(-c2c(Cl)cccc2Cl)c1C(=O)N1CCN(c2ccccc2)CC1 do in these assays?
GLP-1R agonist: -1.5%; GLP1R inv ag: inconclusive; GLP1R cytotox: -28.6%; Integrin act MD: -2.9%; BRCA1 expr act: -40.8%

How did Cc1cccc(OCC(=O)Nc2ccccc2OCc2cc(=O)n3cc(C)ccc3n2)c1 do in these assays?
GLP1R inv ag: 5.8%; GLP1R cytotox: 5.0%

What do the screens show for `COc1ccc(NC(=O)CN2C(=O)CCn3nc(-c4cccn4C)cc32)cc1Cl`?
GLP1R inv ag: 1.9%; GLP1R cytotox: 0.5%

Results for O=C1CN(C(=O)c2ccccc2C(F)(F)F)C(c2ccccc2)c2cc(F)ccc2N1 (configuration not stated) ?
GLP1R inv ag: -13.7%; GLP1R cytotox: -7.8%

Results for CCOc1ccc(NC(=O)c2c(C)oc3nc(C)nc(N4CCOCC4)c23)cc1 ?
GLP1R inv ag: -3.1%; GLP1R cytotox: 6.0%

How did Cc1nc(-c2ccc3c(c2)OCCCO3)cs1 do in these assays?
GLP-1R agonist: 7.9%; GLP1R inv ag: -8.4%; GLP1R cytotox: -5.8%; Integrin act MD: -8.3%; BRCA1 expr act: 2.51µM*

What do the screens show for `COc1ccccc1-c1cc(NC(=O)COc2ccccc2Cl)n(-c2ccccc2)n1`?
GLP1R inv ag: 4.0%; GLP1R cytotox: 1.8%; BRCA1 expr act: 2.5%

How did CCN(CC)CCCNC(=O)c1cc2c(-c3ccc(Cl)cc3)nn(C)c2s1 do in these assays?
GLP-1R agonist: -7.0%; GLP1R inv ag: 3.55µM*; GLP1R cytotox: inconclusive; Integrin act MD: -3.4%; BRCA1 expr act: -76.7%

What do the screens show for `O=C(COc1ccc(Br)cc1Cl)NC(=S)Nc1ccccn1`?
GLP-1R agonist: -1.5%; GLP1R inv ag: -1.6%; GLP1R cytotox: -5.1%; Integrin act MD: -3.3%; BRCA1 expr act: inconclusive

Results for O=C(Cc1ccc(Cl)cc1)Nc1ccncc1 ?
GLP-1R agonist: -13.4%; GLP1R inv ag: 8.3%; GLP1R cytotox: 14.5%; Integrin act MD: -26.3%; BRCA1 expr act: -40.2%

How did CCCCCN=C(C)c1c(O)c2ccccc2oc1=O do in these assays?
GLP-1R agonist: 18.1%; GLP1R inv ag: 34.4%; GLP1R cytotox: -1.5%; Integrin act MD: -24.4%; BRCA1 expr act: 11.2µM*

How did CCc1ccc(N=c2c([N+](=O)[O-])nn(-c3ccc4c(c3)OCCO4)n2O)cc1 do in these assays?
GLP-1R agonist: 7.3%; GLP1R inv ag: 41.1%; GLP1R cytotox: -1.0%; Integrin act MD: -13.1%; BRCA1 expr act: 3.98µM*

How did CN1CCN(C(CNS(=O)(=O)c2ccc([N+](=O)[O-])cc2)c2ccc(F)cc2)CC1 (configuration not stated) do in these assays?
GLP-1R agonist: -12.2%; GLP1R inv ag: 11.2µM*; GLP1R cytotox: -0.8%; Integrin act MD: -2.9%; BRCA1 expr act: -4.5%
